Screening data as filed in PubChem.
The list is not random: actives were taken first. Their share in the collection is about 19%.
IL1B secr inh – inhibitors of inflammasome signaling (IL-1 beta secretion). AID 743279. THP-1 LPS/ATP IL-1B secretion, AlphaLISA, 16 h; hits give low values. 4.7% of 360,000 active. activity change, % at 57.5 µM; in the data active = activity change below about -50%; inconclusive = mostly about -30% to -49%; note: % is set by controls: 0 for no effect and ±100 for the full control effect
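Secreted IL-1B measured by AlphaLISA bead assay after 16 h compound exposure of THP-1 cells; compounds (final up to 57.5 uM) added 1 h before LPS (250 ng/mL) and ATP (1.25 mM) stimulation; lower signal means less secretion.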
HepG2 viability – counter-screen for TGF-b inhibitors: cytotoxicity in HepG2 cells; Potency, µM (highest dose often 46.1 µM), inactives show at the top dose activity change, negative = cytotoxicity, most hits filed as cytotoxic; HepG2 CAGA-GFP viability, ATP luminescence, 18 h; 0.76% of 410,000 active; note: potency is the fitted concentration of half-maximal effect
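CellTiter-Glo luminescence gave cytotoxicity after 18 hours at 37 degrees C. The cells were HepG2 CAGA-GFP in 1% FBS DMEM, stimulated with 500 pg/mL TGF-beta after compound addition. %Activity was normalised to no-cell wells (complete cell-killing) and DMSO (no toxicity), and curves were fitted and classified.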
TDP1 cell noCPT – qHTS for Inhibitors of human tyrosyl-DNA phosphodiesterase 1 (TDP1): qHTS in cells in absence of CPT | DT40 Tdp1-/- hTDP1 cells, no CPT, ATP luminescence, 48 h | Potency, µM (series often up to 46.2 µM), without a hit: at the highest dose activity change, negative = growth inhibition, usual class: inhibitors | 15% of 420,000 active | AID 686978, 2013; note: potency is the fitted concentration of half-maximal effect; % is set by controls: 0 for no effect and ±100 for the full control effect; nearly all actives have a fitted effect of over 55% in size
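Compound effects on proliferation are scored in DT40 Tdp1-/-;hTDP1 cells in the absence of CPT. ATP levels (CellTiter-Glo luminescence) are recorded after a ≥48 hr, 37 °C incubation.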
TGFb SMAD3 inh – blocks TGF-b signaling; AID 588855; HepG2 CAGA-GFP TGF-b/SMAD3 reporter, GFP fluorescence, 18 h; TGF-beta stimulated, 500 pg/mL final; 1.2% of 410,000 active; Potency, µM (series often up to 46.1 µM), inactives show at the top dose activity, negative = inhibition, most hits filed as inhibitors; note: potency is the fitted concentration of half-maximal effect; % is set by controls: 0 for no effect and ±100 for the full control effect; nearly all actives have a fitted effect of over 65% in size
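HEPG2 CAGA-GFP reporter cells (1000/well, DMEM with 1% FBS) received compounds, then recombinant TGF-beta at 500 pg/mL final for 18 hours at 37 degrees C. Per-cell GFP summed per well was normalised to unstimulated and stimulated DMSO controls before curve fitting.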
TDP1 cell CPT – growth inhibition of DT40 Tdp1-/-;hTDP1 cells with camptothecin (screen for TDP1 inhibitors). chicken DT40 Tdp1-/-;hTDP1 cells + 20 nM CPT, ATP luminescence, 48 h. Potency, µM (series often up to 46.2 µM), without a hit: top-dose activity change, negative = growth inhibition, hits mostly inhibitors. 12% of 420,000 active. AID 686979; note: potency is the fitted concentration of half-maximal effect; % is set by controls: 0 for no effect and ±100 for the full control effect; nearly all actives have a fitted effect of over 55% in size
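Cell growth measured by CellTiter-Glo luminescence after a minimum 48 h, 37 C compound exposure with 20 nM CPT in Tdp1-knockout DT40 cells stably expressing hTDP1, seeded 400/well; qHTS titration format.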
ASM inhibitor – blocks human secretory acid sphingomyelinase; P17405; placental ASM, HMU-PC fluorogenic substrate, 60 min; Potency, µM (top dose mostly 57.5 µM), without a hit: at the top dose activity change, negative = inhibition, hits mostly inhibitors; 0.006% of 340,000 active; AID 504937; note: potency is the fitted concentration of half-maximal effect
Target sequence (P17405 47-631 limits assumed): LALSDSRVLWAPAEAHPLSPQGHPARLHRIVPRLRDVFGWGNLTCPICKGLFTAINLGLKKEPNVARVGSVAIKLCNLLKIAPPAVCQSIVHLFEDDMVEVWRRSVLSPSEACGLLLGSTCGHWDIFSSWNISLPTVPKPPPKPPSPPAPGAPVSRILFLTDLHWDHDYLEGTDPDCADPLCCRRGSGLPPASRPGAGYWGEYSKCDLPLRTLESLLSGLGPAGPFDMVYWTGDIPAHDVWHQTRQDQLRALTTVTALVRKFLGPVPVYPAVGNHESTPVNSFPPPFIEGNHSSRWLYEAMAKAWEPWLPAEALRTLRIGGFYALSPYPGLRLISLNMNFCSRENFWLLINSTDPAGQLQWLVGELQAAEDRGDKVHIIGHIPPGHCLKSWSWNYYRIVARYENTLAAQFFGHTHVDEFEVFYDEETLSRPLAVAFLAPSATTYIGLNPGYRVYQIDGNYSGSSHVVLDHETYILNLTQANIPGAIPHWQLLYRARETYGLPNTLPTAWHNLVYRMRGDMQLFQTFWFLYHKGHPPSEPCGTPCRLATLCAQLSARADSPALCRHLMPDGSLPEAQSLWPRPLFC
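Fluorescence read-out (Ex 386 nm, Em 447 nm) after stopping the reaction at pH 10. Enzyme: ASM from human placenta; substrate HMU-PC0, 9 uM final; 60 min, 37 °C. Compound preincubation 10 min, ambient temperature.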
The depositor's hits bear a star; ! = not active in a repeat; [ ] = dose if it differs, or a comment. Unless noted, calls come from the whole dose curve; as a rule, active = well fitted curve in the direction sought with a large enough effect; inconclusive = small, poorly fitted or top-dose-only effect, or another doubt; inactive = no such curve, though single readings can be large; an effect the other way counts as inactive or inconclusive.

C[C@H](NC(=O)OC(C)(C)C)c1nnc(SCc2c(F)cccc2Cl)o1 was read as HepG2 viability -18% and TGFb SMAD3 inh -3%.
Nc1[nH]nc2ncc3cc4ccccc4nc3c12 was read as IL1B secr inh -95*, HepG2 viability 7%, TDP1 cell noCPT 9.2µM*, TGFb SMAD3 inh inconclusive, TDP1 cell CPT 18µM* and ASM inhibitor -2%.
CN(Cc1ccc([N+](=O)[O-])cc1)c1ccccc1 was read as IL1B secr inh -2, HepG2 viability -3%, TDP1 cell noCPT -5%, TGFb SMAD3 inh 8%, TDP1 cell CPT -19% and ASM inhibitor -5%.
`O=C(NNC(=O)c1ccccn1)c1cccc([N+](=O)[O-])c1` gave IL1B secr inh 108, HepG2 viability -2%, TDP1 cell noCPT 16µM*, TGFb SMAD3 inh -4%, TDP1 cell CPT 16µM* and ASM inhibitor -2%.
`COc1cc(Cl)c(C)cc1NC(=O)c1sc2nc3n(c(=O)c2c1C)CCCCC3` gave HepG2 viability -14%, TDP1 cell noCPT -6%, TGFb SMAD3 inh -1% and TDP1 cell CPT 8%.
`COc1ccc(N(C)S(=O)(=O)c2ccc3c(c2)NC(=O)CC(=O)N3)c(OC)c1` gave IL1B secr inh 0, HepG2 viability -12%, TDP1 cell noCPT 19%, TGFb SMAD3 inh -7%, TDP1 cell CPT -2% and ASM inhibitor 1%.
Screening CCCCCn1c(=NC(=O)c2ccco2)c(C(=O)OCC)cc2c(=O)n3ccccc3nc21 returned IL1B secr inh -74*!, HepG2 viability -24%, TDP1 cell noCPT 15µM*, TGFb SMAD3 inh inconclusive, TDP1 cell CPT 16µM* and ASM inhibitor 150%.
Cc1ccc(CSc2nc(=O)c3c(C)cc(C)nc3n2C2CC2)cc1 was read as HepG2 viability -37%, TDP1 cell noCPT 21µM*, TGFb SMAD3 inh inconclusive and TDP1 cell CPT 21µM*.
For Cc1cc(S(=O)(=O)Nc2cccc(C(=O)O)c2)c(C)c(S(=O)(=O)c2ccccc2)c1 the results were HepG2 viability 9%, TDP1 cell noCPT 0%, TGFb SMAD3 inh -6% and TDP1 cell CPT 6%.
Screening Cc1ccccc1N1CCN(C2CCCN(C(=O)c3snnc3C)C2)CC1 (stereo not given) returned IL1B secr inh inactive, HepG2 viability 1%, TDP1 cell noCPT 3%, TGFb SMAD3 inh -15%, TDP1 cell CPT 7% and ASM inhibitor 1%.
For CCOc1cc(N2CCOCC2)c(OCC)cc1NC(=O)Cn1cnc2c(=O)n(C)c(=O)n(C)c21 the results were IL1B secr inh -3, HepG2 viability -10%, TDP1 cell noCPT 4%, TGFb SMAD3 inh -7%, TDP1 cell CPT 6% and ASM inhibitor 0%.
`CC1OC(CC(=O)O)CC2=C1C(=O)c1c(O)cccc1C2=O` (stereo not given) gave IL1B secr inh -98*, HepG2 viability 0.5µM*, TDP1 cell noCPT 0.065µM*, TGFb SMAD3 inh inconclusive, TDP1 cell CPT 0.1µM* and ASM inhibitor -2%.
CC(=O)c1ccc(-c2ccc(C(=O)N(C)c3c(N)n(Cc4ccccc4)c(=O)[nH]c3=O)o2)cc1 was read as IL1B secr inh 0, HepG2 viability 2%, TDP1 cell noCPT 4%, TGFb SMAD3 inh -26%, TDP1 cell CPT 3% and ASM inhibitor 13%.
`CCN(CC)c1ccc(NC(=O)c2cccc(F)c2)c(C)c1` gave IL1B secr inh -6, HepG2 viability -2%, TDP1 cell noCPT 3.3µM*, TGFb SMAD3 inh 0%, TDP1 cell CPT 4.6µM* and ASM inhibitor 1%.
COc1cc(/C=N/n2c(-c3ccccc3)n[nH]c2=S)cc(OC)c1OC was read as IL1B secr inh 51, HepG2 viability -11%, TDP1 cell noCPT inconclusive, TGFb SMAD3 inh 7%, TDP1 cell CPT 2% and ASM inhibitor 2%.
Screening O=C(COc1ccccc1F)Nc1ccc2nc(SCCOc3ccccc3)sc2c1 returned HepG2 viability -11%, TDP1 cell noCPT -27%, TGFb SMAD3 inh -6% and TDP1 cell CPT inconclusive.
COc1cnc(SCc2c(Cl)cccc2Cl)nc1Cl was read as IL1B secr inh 5, HepG2 viability -28%, TDP1 cell noCPT 0%, TGFb SMAD3 inh -2%, TDP1 cell CPT 4% and ASM inhibitor -15%.
CN(C)S(=O)(=O)c1cccc(NC(=S)Nc2cccc3cnccc23)c1 was read as IL1B secr inh 39, HepG2 viability -36%, TDP1 cell noCPT 13µM*, TGFb SMAD3 inh -12%, TDP1 cell CPT 16µM* and ASM inhibitor 1%.
Screening C/C(=N\NC(=O)c1cccc(O)c1)c1cccc(NC(=O)c2ccc(F)cc2)c1 returned IL1B secr inh -28, HepG2 viability -18%, TDP1 cell noCPT inconclusive, TGFb SMAD3 inh -14%, TDP1 cell CPT 10µM* and ASM inhibitor -2%.
For CCc1ccccc1NC(=O)Cn1c(=O)n(-c2ccc(C)c(C)c2)c(=O)c2oc3ccccc3c21 the results were HepG2 viability -24%, TDP1 cell noCPT inconclusive, TGFb SMAD3 inh -15% and TDP1 cell CPT 15µM*.
Screening COc1ccc(C(=O)OC(C)C(=O)NC2CCCCC2C)cc1S(=O)(=O)N1CCOCC1 (stereo not given) returned IL1B secr inh 5, HepG2 viability -1%, TDP1 cell noCPT -2%, TGFb SMAD3 inh -22%, TDP1 cell CPT -8% and ASM inhibitor 3%.
Screening COc1ccc(-c2csc(NC(=O)Cc3ccccc3F)n2)cc1OC returned IL1B secr inh -64*, HepG2 viability -2%, TDP1 cell noCPT 26µM*, TGFb SMAD3 inh inconclusive, TDP1 cell CPT inconclusive and ASM inhibitor -19%.
COc1ccc(/C=N\NC(=O)c2ccccc2OC)cc1COc1ccccc1C was read as IL1B secr inh -19, HepG2 viability -15%, TDP1 cell noCPT inconclusive, TGFb SMAD3 inh 21%, TDP1 cell CPT 16µM* and ASM inhibitor -12%.
`CC(C)(C)c1ccc(/C=N/NC(=S)NC2CCCCC2)cc1` gave IL1B secr inh -30, HepG2 viability -20%, TDP1 cell noCPT 12µM*, TGFb SMAD3 inh -55% and TDP1 cell CPT 15µM*.
